Test results reported in PubChem BioAssay AID1159580 (chemical genetic matrix, 2015).
The whole screen tested about 5,500 compounds, of which about 2,000 (36%) were called active. Roughly 18% stayed inconclusive and do not appear here. Cut-off read from the data, not from the text of the source: active = normalized growth mostly below about 0.91 (no sharp cut-off); inconclusive = no clear call, values can overlap the other calls; inactive = mostly above about 0.92. The list shows a part of the results.

Assay: chemical genetic growth profiling, strain panel (AID 1159580);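 note: tested at 20 µM; growth read once vehicle control cultures reached saturation at 30 °C; 1 = growth at the plate median or of vehicle wells; lower values mean less growth of the strain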
Settings: S. cerevisiae deletion strains, growth OD

Measured: normalized growth

CC(=O)Oc1c(C)cccc1C(=O)O
inactive: locus YAL013W, strain DEP1, hits give low values 1.01 | locus YAL021C, strain ccr4, hits give low values 0.989 | locus YAL026C, strain drs2, hits give low values 1.01 | locus YAL030W, strain snc1, hits give low values 0.992 | locus YBL061C, strain skt5, hits give low values 1.01 | locus YBR009C, strain hhf1, hits give low values 1.01 | locus YBR021W, strain FUR4, hits give low values 0.989 | locus YBR023C, strain chs3, hits give low values 1 | locus YBR171W, strain sec66, hits give low values 1.02 | locus YBR229C, strain ROT2, hits give low values 0.988 | locus YBR231C, strain swc5, hits give low values 1.02 | locus YBR279W, strain paf1, hits give low values 1.01 | locus YCL011C, strain gbp2, hits give low values 1.01 | locus YCL016C, strain dcc1, hits give low values 0.998 | locus YCL029C, strain bik1, hits give low values 1.01 | locus YCL061C, strain MRC1, hits give low values 1.01 | locus YCL069W, strain vba3, hits give low values 1.01 | locus YCR088W, strain abp1, hits give low values 1.02 | locus YDL005C, strain med2, hits give low values 1.02 | locus YDL035C, strain GPR1, hits give low values 1.01 | locus YDL040C, strain nat1, hits give low values 1 | locus YDL074C, strain BRE1, hits give low values 1 | locus YDL101C, strain DUN1, hits give low values 1.01 | locus YDL134C, strain PPH21, hits give low values 1.01 | locus YDL185W, strain tfp1, hits give low values 0.999 | locus YDL192W, strain arf1, hits give low values 1.02 | locus YDR001C, strain nth1, hits give low values 1.01 | locus YDR069C, strain doa4, hits give low values 1.01 | locus YDR101C, strain arx1, hits give low values 1.02 | locus YDR137W, strain rgp1, hits give low values 0.985 | locus YDR150W, strain NUM1, hits give low values 1.01 | locus YDR159W, strain sac3, hits give low values 0.981 | locus YDR162C, strain NBP2, hits give low values 1 | locus YDR195W, strain ref2 0.994 | locus YDR297W, strain sur2, hits give low values 0.987 | locus YDR318W, strain mcm21, hits give low values 1.02 | locus YDR334W, strain swr1, hits give low values 1.01 | locus YDR335W, strain msn5, hits give low values 0.989 | locus YDR388W, hits give low values 1.01 | locus YDR392W, strain spt3, hits give low values 0.957 | locus YDR502C, strain sam2, hits give low values 1.02 | locus YEL003W, strain gim4, hits give low values 1.03 | locus YEL037C, strain rad23, hits give low values 1.02 | locus YEL061C, strain CIN8 (second series), hits give low values 1.01 | locus YEL061C, strain CIN8, hits give low values 0.995 | locus YER015W, strain faa2, hits give low values 1.01 | locus YER016W, strain bim1, hits give low values 0.984 | locus YER110C, hits give low values 1.02 | locus YER111C, strain swi4, hits give low values 1.02 | locus YER155C, strain BEM2 (second series), hits give low values 1.01 | locus YER155C, strain BEM2, hits give low values 1.01 | locus YER167W, strain BCK2, hits give low values 1.01 | locus YFR010W, strain ubp6, hits give low values 1.02 | locus YGL078C, strain dbp3, hits give low values 1.01 | locus YGL086W, strain mad1, hits give low values 1.01 | locus YGL167C, strain pmr1, hits give low values 1.01 | locus YGL173C, strain kem1, hits give low values 1.02 | locus YGL227W, strain vid30, hits give low values 1.01 | locus YGL240W, strain doc1, hits give low values 0.971 | locus YGL248W, strain PDE1, hits give low values 1.01 | locus YGL253W, strain hxk2, hits give low values 1.01 | locus YGR078C, strain PAC10, hits give low values 1 | locus YGR135W, strain pre9, hits give low values 1 | locus YGR229C, strain SMI1, hits give low values 1.02 | locus YGR252W, strain gcn5, hits give low values 1 | locus YHR013C, strain ard1, hits give low values 1.01 | locus YHR027C, strain rpn1, hits give low values 0.991 | locus YHR030C, strain SLT2, hits give low values 1.01 | locus YHR079C, strain IRE1 (second series), hits give low values 1 | locus YHR094C, strain hxt1, hits give low values 1.01 | locus YHR129C, strain ARP1, hits give low values 1.01 | locus YHR142W, strain chs7, hits give low values 1.02 | locus YHR200W, strain rpn10, hits give low values 1.02 | locus YIL066C, strain RNR3, hits give low values 1.01 | locus YIL073C, strain SPO22, hits give low values 1.05 | locus YIL125W, strain kgd1, hits give low values 1.01 | locus YIR030C, strain dcg1, hits give low values 1.01 | locus YJL092W, strain hpr5, hits give low values 1.01 | locus YJL095W, strain BCK1 (second series), hits give low values 0.977 | locus YJL095W, strain BCK1, hits give low values 1.01 | locus YJL115W, strain asf1, hits give low values 1.02 | locus YJL129C, strain trk1, hits give low values 1.04 | locus YJL134W, strain LCB3, hits give low values 1.01 | locus YJL154C, strain vps35, hits give low values 1 | locus YJL164C, strain tpk1, hits give low values 0.997 | locus YJL166W, strain qcr8, hits give low values 1 | locus YJL168C, strain set2, hits give low values 1.01 | locus YJL187C, strain SWE1 (second series), hits give low values 1.01 | locus YJL187C, strain SWE1, hits give low values 0.983
